# Legend:
# Test in all cases: DAPPL (digital affinity profiling via proximity ligation, sequencing); 10 mM Tris-HCl pH 7.5, 50 mM NaCl, 1 mM DTT, 4% glycerol, room temperature, 30 min; GST-TFs on glutathione beads, 16-mer random dsDNA library, 0.1% formaldehyde crosslink after washing; high values mean tight binding
# Conditions in all cases: protein: recombinant; tags: N-terminal GST; dsDNA, one strand shown
# ERF = biological target: T1, ERF (Homo sapiens, UniProt P50548 1-548)
# T1 sequence: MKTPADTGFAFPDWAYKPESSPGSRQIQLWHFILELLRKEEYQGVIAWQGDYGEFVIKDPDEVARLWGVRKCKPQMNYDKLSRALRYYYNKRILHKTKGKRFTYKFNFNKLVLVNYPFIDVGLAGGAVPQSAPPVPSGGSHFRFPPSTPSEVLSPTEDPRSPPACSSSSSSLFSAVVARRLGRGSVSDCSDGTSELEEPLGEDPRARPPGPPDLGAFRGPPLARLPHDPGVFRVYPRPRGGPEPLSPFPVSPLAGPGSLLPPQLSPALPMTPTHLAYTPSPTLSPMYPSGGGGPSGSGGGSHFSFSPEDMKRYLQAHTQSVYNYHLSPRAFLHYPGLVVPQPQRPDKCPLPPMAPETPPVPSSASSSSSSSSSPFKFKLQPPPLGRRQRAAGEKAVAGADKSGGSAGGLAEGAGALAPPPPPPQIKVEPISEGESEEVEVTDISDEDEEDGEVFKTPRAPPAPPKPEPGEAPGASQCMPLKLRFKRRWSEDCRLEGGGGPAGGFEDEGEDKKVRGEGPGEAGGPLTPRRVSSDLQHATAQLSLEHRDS
# Summary of the method: (§1)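 Sequencing on an Illumina NextSeq500 followed washing, crosslinking with 0.1% formaldehyde, proximity ligation (BsaI/T4 ligase, 1 h, 37 °C) and PCR amplification of pools that had been incubated for 30 min at room temperature with 200 nmole of a random double-stranded 16-mer DNA library in Tris/NaCl/DTT/glycerol buffer. Each pool held DNA-barcoded human transcription factors, expressed in yeast as GST fusions and captured on glutathione beads, plus a tag-only sample. Binding signal is a hexamer's read frequency for a factor divided by its frequency in the tag-only sample.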
# ETV3L = biological target: T2, ETV3L (Homo sapiens, UniProt Q6ZN32 1-361)
# T2 sequence: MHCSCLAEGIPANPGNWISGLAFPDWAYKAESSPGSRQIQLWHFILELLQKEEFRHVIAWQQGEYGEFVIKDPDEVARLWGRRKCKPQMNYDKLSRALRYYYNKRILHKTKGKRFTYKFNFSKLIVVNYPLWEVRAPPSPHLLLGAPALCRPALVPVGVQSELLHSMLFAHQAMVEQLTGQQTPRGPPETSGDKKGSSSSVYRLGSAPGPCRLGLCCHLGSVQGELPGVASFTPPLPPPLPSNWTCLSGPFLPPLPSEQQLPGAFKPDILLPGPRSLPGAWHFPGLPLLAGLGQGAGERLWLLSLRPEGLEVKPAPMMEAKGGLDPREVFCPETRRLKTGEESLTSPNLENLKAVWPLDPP
# Summary of the method: as §1
# ETS2 = biological target: T3, ETS2 (Homo sapiens, UniProt P15036 1-469)
# T3 sequence: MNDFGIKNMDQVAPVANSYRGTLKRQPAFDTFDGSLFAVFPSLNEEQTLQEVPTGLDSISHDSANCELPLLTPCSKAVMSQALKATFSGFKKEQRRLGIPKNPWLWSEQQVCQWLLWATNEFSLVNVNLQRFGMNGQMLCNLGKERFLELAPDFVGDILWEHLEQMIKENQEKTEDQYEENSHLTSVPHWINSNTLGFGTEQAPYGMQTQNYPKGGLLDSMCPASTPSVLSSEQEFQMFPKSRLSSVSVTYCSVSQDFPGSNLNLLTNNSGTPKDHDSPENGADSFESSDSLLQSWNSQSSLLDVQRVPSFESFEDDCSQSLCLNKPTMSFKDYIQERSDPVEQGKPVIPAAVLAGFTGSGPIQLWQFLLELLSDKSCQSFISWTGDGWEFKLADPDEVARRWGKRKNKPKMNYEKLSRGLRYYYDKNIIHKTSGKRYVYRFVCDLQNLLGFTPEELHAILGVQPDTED
# Summary of the method: as §1
# SPDEF = biological target: T4, SPDEF (Homo sapiens, UniProt O95238 1-335)
# T4 sequence: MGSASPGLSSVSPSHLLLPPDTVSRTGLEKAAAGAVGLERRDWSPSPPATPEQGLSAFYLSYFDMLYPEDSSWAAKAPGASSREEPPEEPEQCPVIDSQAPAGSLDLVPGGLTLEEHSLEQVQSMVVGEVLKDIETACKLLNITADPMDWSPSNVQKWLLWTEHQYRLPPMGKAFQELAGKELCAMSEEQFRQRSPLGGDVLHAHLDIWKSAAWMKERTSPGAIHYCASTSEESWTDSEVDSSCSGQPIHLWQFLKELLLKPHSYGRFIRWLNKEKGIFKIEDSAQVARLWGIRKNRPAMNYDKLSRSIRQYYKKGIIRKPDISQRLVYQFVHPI
# Summary of the method: as §1
# ETV7 = biological target: T5, ETV7 (Homo sapiens, UniProt Q9Y603 1-341)
# T5 sequence: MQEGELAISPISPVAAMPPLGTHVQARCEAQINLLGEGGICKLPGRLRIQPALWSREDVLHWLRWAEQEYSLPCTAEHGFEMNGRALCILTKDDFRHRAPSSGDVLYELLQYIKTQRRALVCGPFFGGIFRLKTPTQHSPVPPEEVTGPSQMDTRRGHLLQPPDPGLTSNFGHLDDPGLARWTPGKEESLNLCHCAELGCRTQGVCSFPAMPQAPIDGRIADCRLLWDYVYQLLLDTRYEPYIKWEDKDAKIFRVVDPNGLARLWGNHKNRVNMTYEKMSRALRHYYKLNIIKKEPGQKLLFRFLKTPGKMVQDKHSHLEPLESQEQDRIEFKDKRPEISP
# Summary of the method: as §1
# ELF5 = biological target: T6, ELF5 (Homo sapiens, UniProt Q9UKW6-2 1-255)
# T6 sequence: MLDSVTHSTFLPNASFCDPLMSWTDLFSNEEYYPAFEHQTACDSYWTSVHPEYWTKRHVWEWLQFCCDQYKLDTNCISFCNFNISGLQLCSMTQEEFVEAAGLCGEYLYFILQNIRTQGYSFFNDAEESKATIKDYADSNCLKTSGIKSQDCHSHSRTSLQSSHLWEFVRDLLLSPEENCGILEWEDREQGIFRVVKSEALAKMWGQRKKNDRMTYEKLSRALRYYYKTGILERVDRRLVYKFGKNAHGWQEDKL
# Summary of the method: as §1
# ETV3 = biological target: T7, ETV3 (Homo sapiens, UniProt P41162-2 1-143)
# T7 sequence: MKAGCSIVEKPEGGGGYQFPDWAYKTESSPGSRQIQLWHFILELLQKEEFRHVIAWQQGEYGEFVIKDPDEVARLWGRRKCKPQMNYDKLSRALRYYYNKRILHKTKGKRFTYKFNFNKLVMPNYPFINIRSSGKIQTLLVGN
# Summary of the method: as §1
# ETV6 = ETV6 (Homo sapiens, UniProt P41212 1-452)
# Summary of the method: as §1
# ETV6, sequence (P41212 whole entry): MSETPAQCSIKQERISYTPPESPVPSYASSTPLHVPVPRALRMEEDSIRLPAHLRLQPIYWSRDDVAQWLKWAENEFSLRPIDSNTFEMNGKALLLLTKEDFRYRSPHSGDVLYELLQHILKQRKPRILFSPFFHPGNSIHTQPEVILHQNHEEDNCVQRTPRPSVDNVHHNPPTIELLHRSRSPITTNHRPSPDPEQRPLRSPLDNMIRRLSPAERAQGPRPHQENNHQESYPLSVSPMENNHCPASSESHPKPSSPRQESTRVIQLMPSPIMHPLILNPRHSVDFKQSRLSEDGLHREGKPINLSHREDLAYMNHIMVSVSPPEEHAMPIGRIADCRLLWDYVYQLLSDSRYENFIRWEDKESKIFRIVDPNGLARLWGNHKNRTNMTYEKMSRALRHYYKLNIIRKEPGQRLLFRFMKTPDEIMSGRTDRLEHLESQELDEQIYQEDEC
Sequence,binding signal (ERF),binding signal (ETV3L),binding signal (ETS2),binding signal (SPDEF),binding signal (ETV7),binding signal (ELF5),binding signal (ETV3),binding signal (ETV6)
TAATGA,"1.26 fold enrichment (6-mer frequency, TF over GST control)","1.24 fold enrichment (6-mer frequency, TF over GST control)","1.2 fold enrichment (6-mer frequency, TF over GST control)","1.11 fold enrichment (6-mer frequency, TF over GST control)","1.18 fold enrichment (6-mer frequency, TF over GST control)","1.12 fold enrichment (6-mer frequency, TF over GST control)","1.1 fold enrichment (6-mer frequency, TF over GST control)","1.21 fold enrichment (6-mer frequency, TF over GST control)"
ATGCAC,"1.25 fold enrichment (6-mer frequency, TF over GST control)","1.28 fold enrichment (6-mer frequency, TF over GST control)","1.29 fold enrichment (6-mer frequency, TF over GST control)","1.5 fold enrichment (6-mer frequency, TF over GST control)","1.3 fold enrichment (6-mer frequency, TF over GST control)","1.19 fold enrichment (6-mer frequency, TF over GST control)","1.31 fold enrichment (6-mer frequency, TF over GST control)","1.29 fold enrichment (6-mer frequency, TF over GST control)"
CCTTCG,"1.36 fold enrichment (6-mer frequency, TF over GST control)","1.36 fold enrichment (6-mer frequency, TF over GST control)","1.3 fold enrichment (6-mer frequency, TF over GST control)","1.33 fold enrichment (6-mer frequency, TF over GST control)","1.38 fold enrichment (6-mer frequency, TF over GST control)","1.24 fold enrichment (6-mer frequency, TF over GST control)","1.12 fold enrichment (6-mer frequency, TF over GST control)","1.31 fold enrichment (6-mer frequency, TF over GST control)"
TTATAA,"1.15 fold enrichment (6-mer frequency, TF over GST control)","1.19 fold enrichment (6-mer frequency, TF over GST control)","1.2 fold enrichment (6-mer frequency, TF over GST control)","1.17 fold enrichment (6-mer frequency, TF over GST control)","1.21 fold enrichment (6-mer frequency, TF over GST control)","1.19 fold enrichment (6-mer frequency, TF over GST control)","1.16 fold enrichment (6-mer frequency, TF over GST control)","1.19 fold enrichment (6-mer frequency, TF over GST control)"
GAACCC,"1.03 fold enrichment (6-mer frequency, TF over GST control)","1.19 fold enrichment (6-mer frequency, TF over GST control)","1.13 fold enrichment (6-mer frequency, TF over GST control)","1.17 fold enrichment (6-mer frequency, TF over GST control)","1.16 fold enrichment (6-mer frequency, TF over GST control)","1.14 fold enrichment (6-mer frequency, TF over GST control)","1.07 fold enrichment (6-mer frequency, TF over GST control)","1.21 fold enrichment (6-mer frequency, TF over GST control)"
ATGTTG,"1.24 fold enrichment (6-mer frequency, TF over GST control)","1.23 fold enrichment (6-mer frequency, TF over GST control)","1.22 fold enrichment (6-mer frequency, TF over GST control)","1.31 fold enrichment (6-mer frequency, TF over GST control)","1.43 fold enrichment (6-mer frequency, TF over GST control)","1.15 fold enrichment (6-mer frequency, TF over GST control)","1.33 fold enrichment (6-mer frequency, TF over GST control)","1.22 fold enrichment (6-mer frequency, TF over GST control)"
TTTGTC,"1.23 fold enrichment (6-mer frequency, TF over GST control)","1.32 fold enrichment (6-mer frequency, TF over GST control)","1.24 fold enrichment (6-mer frequency, TF over GST control)","1.14 fold enrichment (6-mer frequency, TF over GST control)","1.35 fold enrichment (6-mer frequency, TF over GST control)","1.22 fold enrichment (6-mer frequency, TF over GST control)","1.29 fold enrichment (6-mer frequency, TF over GST control)","1.17 fold enrichment (6-mer frequency, TF over GST control)"
TACGTC,"1.08 fold enrichment (6-mer frequency, TF over GST control)","1.27 fold enrichment (6-mer frequency, TF over GST control)","1.2 fold enrichment (6-mer frequency, TF over GST control)","1.33 fold enrichment (6-mer frequency, TF over GST control)","1.27 fold enrichment (6-mer frequency, TF over GST control)","1.23 fold enrichment (6-mer frequency, TF over GST control)","1.14 fold enrichment (6-mer frequency, TF over GST control)","1.37 fold enrichment (6-mer frequency, TF over GST control)"

# Reference: paper PMC7862700, “An all-to-all approach to the identification of sequence-specific readers for epigenetic DNA modifications on cytosine”
